High-throughput results: PubChem, National Center for Advancing Translational Sciences (NCATS)
Compounds with a hit are over-represented: about 9.5% of the library has one in this group of screens.
Pf growth 96h: P. falciparum growth inhibition at 96 hours; P. falciparum luciferase reporter growth, 96 h; Potency, µM (top dose mostly 28.7 µM), actives largely listed as inhibitors; 6.9% of 320,000 active; AID 504834; active = well fitted inhibition curve with a large enough effect; inconclusive = small, poorly fitted or top-dose-only effect, or another doubt; inactive = no such curve, though single readings can be large or run the other way
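Readout is luminescence from an integrated firefly luciferase in P. falciparum. Red cells, 2% hematocrit and 0.05% parasitemia final, were cultured with compound through two parasite generations (96 hours) at 37 C, 5% CO2.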
SARS PLP yeast: SARS-CoV PLP inhibition in yeast; S. cerevisiae expressing SARS-CoV PLpro, growth rescue; 0.19% of 330,000 active; AID 485353; Potency, µM (top dose mostly 32.9 µM), usual class: activators; note: nearly all actives have a fitted effect of over 55% in size
NS1 inh: blocks influenza NS1 protein function; Potency, µM (titrated, usually from 46.1 µM); 0.4% of 270,000 active; note: actives are rising curves; nearly all actives have a fitted effect of over 50% in size
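Compounds were scored for reversing the slow growth caused by influenza A NS1 in S. cerevisiae, measured by optical density at 600 nm. Assay medium contained 2% galactose at pH 6.0; NS1-free yeast of the same strain were the positive control.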
Pf growth 48h: P. falciparum growth inhibition at 48 hours (one generation); 5.9% of 310,000 active; AID 504832; P. falciparum luciferase growth in erythrocytes, 48 h; Potency, µM (titrated, usually from 28.7 µM), usual class: inhibitors; active = well fitted inhibition curve with a large enough effect; inconclusive = small, poorly fitted or top-dose-only effect, or another doubt; inactive = no such curve, though single readings can be large or run the other way
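Erythrocytes infected with P. falciparum carrying an integrated firefly luciferase reporter (2% hematocrit, 0.1% parasitemia final) were exposed to compounds in RPMI 1640 with 0.5% Albumax at 37 C, 5% CO2. Growth inhibition was scored as reduced luminescence.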
RE007 growth inh: less growth of the S. pombe RE007 Vpr strain; 0.21% of 360,000 active; Potency, µM (titrated, usually from 92.2 µM), actives largely listed as inhibitors; AID 651644; S. pombe RE007 Vpr strain, BacTiter-Glo ATP luminescence, 24 h; active = well fitted falling curve with a large enough effect; inconclusive = small, poorly fitted or top-dose-only effect; inactive = no such curve, though single readings can be large or run the other way; note: nearly all actives have a fitted effect of over 50% in size
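Fission yeast RE007 carrying one integrated HIV-1 vpr copy, seeded at OD 0.01 in PMG+AL medium with 23 nL pinned compound. Grown 24 h at 30 degrees; viability read by BacTiter-Glo luminescence after 5 min.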
Hits are given with their value; [ ] = another dose, or the depositor's remark. Unless noted, calls come from the whole dose curve.

`Cc1ccc(S(=O)(=O)N2Cc3ccccc3CC2C(=O)Nc2ccc3c(c2)OCO3)cc1` (stereo not drawn) gave SARS PLP yeast inactive, NS1 inh inactive, Pf growth 48h inactive and RE007 growth inh inactive.
Screening O=C(c1ccc(NS(=O)(=O)c2cccc(C(F)(F)F)c2)cc1)N1CCCC1 returned Pf growth 96h 10.4µM, SARS PLP yeast inactive, NS1 inh inactive, Pf growth 48h inactive and RE007 growth inh inactive.
For CC(N)(Cc1ccc(O)c(O)c1)C(=O)O (stereo not drawn) the results were NS1 inh inactive.
`COCCCNC(=S)Nc1ccc2nc(N3CCOCC3)cc(C)c2c1` gave Pf growth 96h inactive, SARS PLP yeast inactive, NS1 inh inactive, Pf growth 48h inactive[0.00184 µM] and RE007 growth inh inactive.
Screening COc1ccc(NC(=O)N(C)C[C@H]2Oc3ccc(NC(=O)Nc4ccc5c(c4)OCO5)cc3C(=O)N([C@H](C)CO)C[C@@H]2C)cc1 returned RE007 growth inh inactive.
`Cc1ccc(C(=O)N(CC(=O)NC2CCCC2)c2ccc3c(c2)OCCO3)s1` gave Pf growth 96h 13µM, SARS PLP yeast inactive, Pf growth 48h inactive and RE007 growth inh inactive.
For O=C(c1nc2ccccn2c1CNCC1OCCc2ccccc21)N1CCOCC1 (stereo not drawn) the results were Pf growth 96h 12µM, SARS PLP yeast inactive, NS1 inh inactive, Pf growth 48h inactive and RE007 growth inh inactive.
Cc1ccc(S(=O)(=O)N2Cc3ccccc3CC2C(=O)NC(C)(C)C)cc1 (stereo not drawn) was read as Pf growth 96h 12µM, SARS PLP yeast inactive, NS1 inh inactive, Pf growth 48h inactive and RE007 growth inh inactive.
For C#CCOCCOCCOCCNc1nc(N2CCN(C(=O)Cn3cc(CCCN=C(N)N)nn3)CC2)nc(N2CCN(C(=O)[C@H]([C@@H](C)CC)n3cc(CCCN=C(N)N)nn3)CC2)n1 the results were Pf growth 96h 0.037µM, SARS PLP yeast inactive, NS1 inh inactive and Pf growth 48h 1.2µM.
For COc1ccc(C(=O)N2CCCC(N3CCN(c4ccccc4OC)CC3)C2)c(OC)n1 (stereo not drawn) the results were Pf growth 96h inactive, SARS PLP yeast inactive, NS1 inh inactive, Pf growth 48h inactive and RE007 growth inh inactive.
Screening C#CCOCCOCCOCCNc1nc(N2CCN(C(=O)CCCCCCCCCCNC(=O)[C@H](CO)n3cc(CCCSC)nn3)CC2)nc(N2CCN(C(=O)CCCCCCCCCCNC(=O)[C@H](CO)n3cc(CCCSC)nn3)CC2)n1 returned Pf growth 96h 0.104µM, SARS PLP yeast inactive, Pf growth 48h 0.294µM and RE007 growth inh inactive.
For CC(=O)c1c(C)n(CCc2ccc(Cl)cc2)c2ccc(O)cc12 the results were Pf growth 96h 5.9µM, SARS PLP yeast inactive, NS1 inh inactive, Pf growth 48h inactive and RE007 growth inh inactive.
`O=C(CSc1nnc(-c2cccnc2)n1-c1ccc(SC(F)F)cc1)N1CCCc2ccccc21` gave Pf growth 96h 10µM, SARS PLP yeast inactive, NS1 inh inactive, Pf growth 48h inconclusive and RE007 growth inh inactive.
For CN1C/C(=C/c2cccnc2)C(=O)/C(=C/c2cccnc2)C1 the results were Pf growth 96h inconclusive, SARS PLP yeast inactive, NS1 inh inactive, Pf growth 48h inconclusive and RE007 growth inh inactive.
`Cc1ccc(C)c(N2CCN(C(=S)Nc3ccc4nc(N5CCOCC5)cc(C)c4c3)CC2)c1` gave Pf growth 96h inactive, SARS PLP yeast inactive, Pf growth 48h inconclusive and RE007 growth inh inactive.
Screening CCn1c(NCCO)nc2c(c1=O)C(C)(CC)Cc1ccccc1-2 (stereo not drawn) returned Pf growth 96h inconclusive, SARS PLP yeast inactive, NS1 inh inactive, Pf growth 48h inactive and RE007 growth inh inactive.
`O=C(O)c1ccc(S(=O)(=O)c2ccc3c(c2)C(=O)N(c2ccccc2[N+](=O)[O-])C3=O)cc1` gave Pf growth 96h 13µM, SARS PLP yeast inactive, NS1 inh inactive, Pf growth 48h inactive and RE007 growth inh inactive.
For Cc1ccc(-c2nc3c(c(=O)[nH]c(=O)n3Cc3ccccc3)n2C)o1 the results were Pf growth 96h inactive, SARS PLP yeast inactive, Pf growth 48h inactive and RE007 growth inh inactive.
Screening Cc1cc(C)cc(OCC(=O)Nc2ccc(CN3CCCCC3)cc2)c1 returned Pf growth 96h inconclusive, SARS PLP yeast inactive, NS1 inh inactive, Pf growth 48h 11.7µM and RE007 growth inh inactive.
CCOc1ccc(S(=O)(=O)NCc2ccc3c(c2)OCO3)cc1C(=O)O was read as Pf growth 96h inactive, SARS PLP yeast inactive, NS1 inh inactive and RE007 growth inh inactive.
CCOc1ccc(N2CC(C(=O)NCCc3ccc(S(N)(=O)=O)cc3)CC2=O)cc1 (stereo not drawn) was read as Pf growth 96h inactive, SARS PLP yeast inactive, NS1 inh inactive, Pf growth 48h inactive and RE007 growth inh inactive.
For COc1cccc(NC(=O)c2ccc3nc(C)c(N(C)Cc4ccc(NC(C)=O)cc4)n3c2)c1 the results were RE007 growth inh inactive.
CCCNC(=O)C1(CC2CC(c3ccccc3)=NO2)CCN(C(=O)CCCCCBr)CC1 (stereo not drawn) was read as RE007 growth inh inactive.
`COc1cccc(/C=N/NC(=S)NC2CC3CCC2C3)c1OC` (stereo not drawn) gave Pf growth 96h 4.7µM, SARS PLP yeast inactive, NS1 inh inactive, Pf growth 48h 6.6µM and RE007 growth inh inactive.
Nc1nc(C(=O)O)c(N=Nc2ccccc2)c(=O)[nH]1 was read as NS1 inh inactive.
`CC1=C(C(=O)OC(C)C)C(c2ccc(Cl)cc2)n2c(sc(=Cc3ccc(OCC(=O)O)cc3)c2=O)=N1` (stereo not drawn) gave RE007 growth inh inactive.
COc1cc(/C=C2/C(=O)NN(c3cccc(C)c3)C2=O)ccc1OC(=O)c1ccco1 was read as Pf growth 96h 4.15µM, SARS PLP yeast inactive, NS1 inh inactive, Pf growth 48h inactive and RE007 growth inh inactive.
For O=C(Cn1nc(C(=O)O)c2ccccc2c1=O)Nc1ccc(Cl)c(S(=O)(=O)N2CCOCC2)c1 the results were SARS PLP yeast inactive and RE007 growth inh inactive.
Screening CCOC(=O)c1ccccc1NC(=O)c1cc(S(=O)(=O)N2CCOCC2)ccc1F returned Pf growth 96h inactive, SARS PLP yeast inactive, NS1 inh inactive, Pf growth 48h inactive and RE007 growth inh inactive.
`Cc1cc(O)c(C(C)C)cc1NC(=O)Nc1cc(Cl)ccc1Cl` gave RE007 growth inh inactive.
COc1ccc(CNC(=O)c2ccccc2NC(=O)C2=CSCCO2)c(OC)c1 was read as Pf growth 96h inconclusive, SARS PLP yeast inactive, NS1 inh inactive, Pf growth 48h inconclusive and RE007 growth inh inactive.
Screening O=C(/C=C/c1cccc(Br)c1)NCc1ccncc1 returned Pf growth 96h inactive, SARS PLP yeast inactive, Pf growth 48h inactive and RE007 growth inh inactive.
Screening Cc1ccc(CN2CCN(Cc3cn[nH]c3-c3cccc(F)c3)CC2CCO)o1 (stereo not drawn) returned Pf growth 96h inconclusive, SARS PLP yeast inactive, NS1 inh inactive, Pf growth 48h inconclusive and RE007 growth inh inactive.
